# Experimental data published in PubChem BioAssay (NCATS).
# Values joined by “and” are separate entries in the source; they are usually repeats but may differ in a detail not shown here. Identical values can stand only once. Records with an inconclusive call do not appear. A number with no mark means an inactive call. Active and inactive are the calls of the source. Calls come from the whole dose curve; as a rule, active = well fitted curve in the direction sought with a large enough effect; inconclusive = small, poorly fitted or top-dose-only effect, or another doubt; inactive = no such curve, though single readings can be large; an effect the other way counts as inactive or inconclusive. Residues, ends and D or L forms follow the SMILES beside them.
# What was measured:
# [1] = target: Cellular tumor antigen p53 (Homo sapiens) (UniProt P04637); experiment: Primary qHTS for small molecule compounds that upregulate eGFP-tagged delta133p53alpha (in N-terminal) cells. (AID 2060322); conditions: NCI-H358 eGFP-delta133p53alpha fluorescence, 24 h; activation: hits give high values; note: nearly all actives have a fitted effect of over 75% in size; note: potency is the fitted concentration of half-maximal effect;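 for activation: series mostly up to about 56 µM; 0% = DMSO vehicle and 100% = reference activator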
# How it was run: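 NCI-H358 cells pre-induced 24 h with 10 ng/ml doxycycline to express N-terminal eGFP-delta133p53alpha, then dosed 24 h at 37C without doxycycline; fixed, Hoechst-stained, GFP intensity by laser scanning cytometry, normalized to DMSO (0%) and 57.5 uM 5-azacytidine (100%).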
# [2] = BET inhibitor-based combinations targeting novel dependencies in MECOM-rearranged (r) AML: SET-2 cell line (AID 2202231); conditions: SET-2 AML cells viability, CellTiter-Glo luminescence, 48 h; viability: hits give low values, concentration not given here; note: nearly all actives have a fitted effect of over 35% in size; note: potency is the fitted concentration of half-maximal effect;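 for viability: plate controls were DMSO treated cells for no effect and wells without cells for full effect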
# How it was run: (§1)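 Viability of cells (500 per well) is scored by luminescent CellTiter-Glo at 48 hr post-dosing. Eleven-point titrations are normalized to DMSO and empty controls and reduced to AUC values.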
# [3] = BET inhibitor-based combinations targeting novel dependencies in MECOM-rearranged (r) AML: OCI-AML3 cell line (AID 2202232); conditions: Potency: OCI-AML3 viability; note: nearly all actives have a fitted effect of over 35% in size; note: potency is the fitted concentration of half-maximal effect
# How it was run: as §1
# [4] = BET inhibitor-based combinations targeting novel dependencies in MECOM-rearranged (r) AML: MV-4-11 cell line (AID 2202233); note: nearly all actives have a fitted effect of over 45% in size; note: potency is the fitted concentration of half-maximal effect
# How it was run: (§2)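 Using pin-tool transfer, drugs were added in 11 doses to cells (500/well), incubated 48 hr, and assessed with CellTiter-Glo. Z-AUC is a mean-centring transformation applied separately to each screened line.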
# [5] = BET inhibitor-based combinations targeting novel dependencies in MECOM-rearranged (r) AML: HNT-34 cell line (AID 2202234); note: nearly all actives have a fitted effect of over 35% in size; note: potency is the fitted concentration of half-maximal effect
# How it was run: as §2
# [6] = BET inhibitor-based combinations targeting novel dependencies in MECOM-rearranged (r) AML: UCSD-AML1 cell line (AID 2202235); note: nearly all actives have a fitted effect of over 40% in size; note: potency is the fitted concentration of half-maximal effect
# How it was run: as §2
# [7] = BET inhibitor-based combinations targeting novel dependencies in MECOM-rearranged (r) AML: AML-191 cell line (AID 2202236; note: nearly all actives have a fitted effect of over 35% in size; note: potency is the fitted concentration of half-maximal effect)
# How it was run: as §1
# [8] = target: Retinaldehyde dehydrogenase 3 (Homo sapiens) (UniProt P47895); experiment: qHTS for Inhibitors of the Aldehyde Dehydrogenase Family (ALDH1A3) Primary screen (AID 2061315);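 note: plate controls were DMSO vehicle for no effect and reference inhibitor for full effect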
# [9] = BET inhibitor-based combinations targeting novel dependencies in MECOM-rearranged (r) AML: AML-194 cell line (AID 2202237; note: nearly all actives have a fitted effect of over 40% in size; note: potency is the fitted concentration of half-maximal effect)
# How it was run: as §1
# Sequence of Cellular tumor antigen p53 (Homo sapiens) (P04637 whole entry, looked up): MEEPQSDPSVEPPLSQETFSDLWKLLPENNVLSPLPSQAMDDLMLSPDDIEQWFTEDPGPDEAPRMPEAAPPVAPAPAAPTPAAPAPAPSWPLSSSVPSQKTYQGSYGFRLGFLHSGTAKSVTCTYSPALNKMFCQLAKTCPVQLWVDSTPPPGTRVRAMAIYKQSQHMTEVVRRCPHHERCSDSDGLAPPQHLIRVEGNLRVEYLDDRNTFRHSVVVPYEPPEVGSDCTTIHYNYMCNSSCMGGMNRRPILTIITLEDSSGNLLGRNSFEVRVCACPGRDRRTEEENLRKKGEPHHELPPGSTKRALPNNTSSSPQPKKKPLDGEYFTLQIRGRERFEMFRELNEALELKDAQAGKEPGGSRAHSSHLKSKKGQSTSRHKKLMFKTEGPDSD
SMILES,activation [1],Potency [2],Potency [3],Potency [4],Potency [5],Potency [6],Potency [7],Potency [8],viability [2],Potency [1],Potency [9]
C[C@H]1COC2=C1C(=O)C(=O)c1c2ccc2c1CCCC2(C)C,-1.94%,20.9 µM (active),20.9 µM (active),13.2 µM (active),–,–,–,–,–,–,–
CC(C)C[C@@H](C(=O)N[C@H](C(=O)OC1CCCC1)c1ccccc1)[C@H](O)C(=O)NO,10.8%,14.8 µM (active),13.2 µM (active),3.32 µM (active),18.6 µM (active),20.9 µM (active),20.9 µM (active),–,–,–,–
CCOc1cc(N2CCC(O)CC2)ccc1Nc1ncc2c(n1)N(C)c1ccccc1C(=O)N2C,72.4%,14.8 µM (active),3.32 µM (active),2.95 µM (active),14.8 µM (active),8.33 µM (active),–,–,–,–,–
CC[C@H](Nc1ncnc2nc[nH]c12)c1nc2cccc(F)c2c(=O)n1-c1ccccc1,21.6% and 7.67%,–,4.68 µM (active),–,–,5.9 µM (active),–,inactive,94.4%,–,–
C[C@H](Nc1ncnc2nc[nH]c12)c1cc2ccc(F)cc2nc1-c1ccccn1,5%,–,–,–,–,–,18.6 µM (active),inactive,–,–,–
COc1cccc2nc(-c3cccs3)nc(NN3C(=O)C=C(C)C3=O)c12,–,0.417 µM (active),0.417 µM (active),0.166 µM (active),0.263 µM (active),0.105 µM (active),0.148 µM (active),inactive,–,19.3 µM (active),0.263 µM (active)
CS(=O)(=O)Oc1ccc2c(NC(N)=O)c(C(=O)c3ccc(Cl)cc3Cl)oc2c1,-14%,–,inactive,inactive,inactive,inactive,inactive,–,97.1%,–,inactive
Cc1cn([C@@H]2C[C@@H](O)[C@H](CO)O2)c(=O)[nH]c1=O,-12.7%,–,inactive,inactive,inactive,inactive,inactive,–,103%,–,inactive
O=C(NCCCCN1CCOCC1)c1cc2ccccc2o1,15.9%,–,inactive,inactive,inactive,inactive,inactive,–,111%,–,inactive
O=C(Nc1ccc2[nH]nc(-c3ccncc3)c2c1)[C@@H]1CCN(CC(=O)N2CCN(c3ccc(-c4ncccn4)cc3)CC2)C1,4.47%,23.5 µM (active),0.235 µM (active),1.66 µM (active),1.05 µM (active),2.63 µM (active),2.09 µM (active),–,–,–,–
CC(=O)OCC(=O)[C@@]12N=C(C)O[C@@H]1C[C@H]1[C@@H]3CCC4=CC(=O)C=C[C@]4(C)[C@H]3[C@@H](O)C[C@@]12C,-1.69%,–,inactive,inactive,inactive,inactive,–,–,113%,–,–
C[C@H](Nc1ncnc2nc[nH]c12)c1cc2cccc(Cl)c2c(=O)n1-c1ccccc1,7%,18.6 µM (active),0.934 µM (active),–,–,1.32 µM (active),–,inactive,–,–,–
CCOc1cc(C(C)(C)C)ccc1C1=N[C@@](C)(c2ccc(Cl)cc2)[C@@](C)(c2ccc(Cl)cc2)N1C(=O)N1CCN(CC(=O)N2CCOCC2)CC1,35.5%,–,11.5 µM (active),1.63 µM (active),–,–,7.28 µM (active),inactive,–,–,9.17 µM (active)
CCc1c2c(nc3ccc(OC(=O)N4CCC(N5CCCCC5)CC4)cc13)-c1cc3c(c(=O)n1C2)COC(=O)[C@]3(O)CC,14.2%,0.372 µM (active),0.186 µM (active),0.166 µM (active),0.105 µM (active),0.209 µM (active),0.235 µM (active),–,–,–,–
Oc1cc(-c2nc(-c3ccccc3)[nH]c2-c2ccncc2)ccc1Cl,22.4%,–,4.17 µM (active),14.8 µM (active),7.42 µM (active),–,–,inactive,–,–,–
Cc1cc(NC(=O)Nc2ccc(N(C)C)cc2)c2cc(F)cc(F)c2n1,-0.105%,–,8.11 µM (active),–,–,–,–,–,94.3%,–,–
Cc1cc(Nc2ncc3c(n2)N(C)C(=O)N(c2cc(NC(=O)c4cccc(C(F)(F)F)c4)ccc2C)C3)n(C)n1,–,0.833 µM (active),0.296 µM (active),0.0372 µM (active),0.0263 µM (active),0.417 µM (active),0.235 µM (active),–,–,0.432 µM (active),–
OCCC#Cc1nc(-c2ccc(F)cc2)c(-c2ccncc2)n1CCCc1ccccc1,17.2%,–,–,–,–,–,–,–,100%,–,–
CN(C)S(=O)(=O)c1ccc2c(c1)C(=Cc1cc3c([nH]1)CCCC3)C(=O)N2,–,–,5.9 µM (active),2.09 µM (active),–,–,–,–,101%,1.37 µM (active),–

SMILES,activation [1],Potency [2],Potency [3],Potency [4],Potency [5],Potency [6],Potency [7],Potency [8],viability [2],Potency [1],Potency [9]
Nc1ccccc1NC(=O)c1ccc(CNc2nccc(-c3cccnc3)n2)cc1,65.9%,–,1.32 µM (active),–,1.86 µM (active),1.32 µM (active),1.66 µM (active),inactive,–,–,1.66 µM (active)
Cc1cc(Nc2nc(N[C@@H](C)c3ccc(F)cc3)c(C#N)cc2F)n[nH]1,–,–,0.525 µM (active),0.662 µM (active),–,0.525 µM (active),0.105 µM (active),inactive,–,16.9 µM (active),0.166 µM (active)
CN1C(=O)c2sccc2N(C)c2nc(Nc3ccc(S(N)(=O)=O)cc3)ncc21,-6.75%,6.61 µM (active),1.66 µM (active),1.05 µM (active),0.934 µM (active),2.35 µM (active),3.72 µM (active),–,–,–,2.35 µM (active)
N[C@@H](CC(=O)N1CCn2c(nnc2C(F)(F)F)C1)Cc1cc(F)c(F)cc1F,-12.2%,–,inactive,inactive,inactive,inactive,inactive,–,112%,–,inactive
COc1cc(C)c(Sc2cnc(NC(=O)c3ccc(CNC(C)C(C)(C)C)cc3)s2)cc1C(=O)N1CCN(C(C)=O)CC1 (stereo not given),–,23.5 µM (active),14.8 µM (active),4.17 µM (active),16.6 µM (active),14.8 µM (active),14.8 µM (active),–,–,43.2 µM (active),11.8 µM (active)
O=C1CCCC(=O)C1C(=O)c1ccc(C(F)(F)F)cc1[N+](=O)[O-],24.5%,–,inactive,inactive,inactive,inactive,inactive,–,111%,–,inactive
CC#CCn1c(N2CCC[C@@H](N)C2)nc2c1c(=O)n(Cc1nc(C)c3ccccc3n1)c(=O)n2C,6.37%,–,inactive,inactive,inactive,inactive,inactive,–,113%,–,inactive
Cc1ccc(S(=O)(=O)OCC(=O)Nc2ccc(C(=O)O)c(O)c2)cc1,22.5%,–,inactive,inactive,inactive,inactive,inactive,–,117%,–,inactive
CCCN[C@H]1CCc2nc(N)sc2C1,9.21% and 7.7%,–,inactive,0.934 µM (active),inactive,inactive,inactive,–,116%,–,inactive
CC(=O)O[C@H]1C[C@@H]2CC[C@H]3[C@H]4C[C@H]([N+]5(C)CCCCC5)[C@@H](OC(C)=O)[C@@]4(C)CC[C@@H]3[C@@]2(C)C[C@H]1[N+]1(C)CCCCC1,5.41%,–,inactive,inactive,inactive,inactive,inactive,–,114%,–,inactive
Cc1ncc([N+](=O)[O-])n1CC(C)O (stereo not given),12.6% and -16.1%,–,inactive,inactive,inactive,inactive,inactive,–,124%,–,inactive
O=C(CN1C(=O)C2(CCCC2)NC[C@H]1c1cc(F)cc(F)c1)Nc1ccc2c(c1)C[C@@]1(C2)C(=O)Nc2ncccc21,22.6%,–,inactive,inactive,inactive,inactive,inactive,–,98.8%,–,inactive
Nc1ccn([C@@H]2CS[C@H](CO)O2)c(=O)n1,-9.96%,–,inactive,inactive,inactive,inactive,inactive,–,113%,–,inactive
CC(=O)O[C@H]1C[C@@H]2CC[C@@H]3[C@H](CC[C@@]4(C)[C@H]3C[C@H]([N+]3(C)CCCCC3)[C@@H]4OC(C)=O)[C@@]2(C)C[C@@H]1N1CCCCC1,9.6%,–,inactive,inactive,inactive,inactive,inactive,–,116%,–,inactive
COC(=O)[C@H](Cc1ccccc1)NC(=O)[C@@H](N)CC(=O)O (H-Asp-Phe-OMe),-35.6% and -14.3%,–,inactive,inactive,inactive,inactive,inactive,–,112%,–,inactive
CCCc1cc(C(N)=S)ccn1,-10.9% and -12.4%,–,inactive,inactive,inactive,inactive,inactive,–,112%,–,inactive
Nc1ncnc2c1nc(Cl)n2[C@@H]1O[C@H](CO)[C@@H](O)[C@@H]1O,-2.08%,11.8 µM (active),13.2 µM (active),5.25 µM (active),2.95 µM (active),5.9 µM (active),3.72 µM (active),–,–,–,2.63 µM (active)
NC(=O)c1cnc(N[C@@H]2CCCC[C@@H]2N)nc1Nc1cccc(-n2nccn2)c1,–,23.5 µM (active),16.6 µM (active),3.32 µM (active),14.8 µM (active),8.33 µM (active),16.6 µM (active),–,–,34.3 µM (active),18.6 µM (active)
COC(=O)Nc1nc2ccc(Sc3ccccc3)cc2[nH]1,-17.6% and 21.8%,1.18 µM (active),0.742 µM (active),0.934 µM (active),0.525 µM (active),0.468 µM (active),0.468 µM (active),–,–,–,0.417 µM (active)
